Results published in PubChem BioAssay AID1159580 (chemical genetic matrix, 2015).
Values joined by “and” are separate entries in the source; they are usually repeats but may differ in a detail not shown here. Identical values can stand only once. About 2,000 (36%) of roughly 5,500 compounds were called active. Not shown: some 18% with an inconclusive outcome. No stated cut-off is given here; in the data, active means normalized growth mostly below about 0.91 (no sharp cut-off); inconclusive means no clear call, values can overlap the other calls; inactive means mostly above about 0.92. The list shows a part of the results.

Experiment: chemical genetic growth profiling, strain panel (AID 1159580);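 further: tested at 20 µM; growth read once vehicle control cultures reached saturation at 30 °C; 1 = growth at the plate median or of vehicle wells; lower values mean less growth of the strain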
Conditions: S. cerevisiae deletion strains, growth OD

Measured: normalized growth

CCC(C)C(=O)O[C@H]1[C@H](O)C2C(CN3CC(C)CCC3[C@@]2(C)O)C2C[C@]34O[C@]5(O)C(OC(=O)C(C)(O)CC)CC[C@@]3(C)C5C(OC(C)=O)[C@@H](OC(C)=O)C4[C@@]21O (stereo partly specified)
inactive: locus YAL013W, strain DEP1, active compounds read low 1.01 | locus YAL021C, strain ccr4, active compounds read low 1.01 | locus YAL026C, strain drs2, active compounds read low 1.02 | locus YAL030W, strain snc1, active compounds read low 1.01 | locus YBL061C, strain skt5, active compounds read low 1.01 | locus YBR009C, strain hhf1, active compounds read low 1.02 | locus YBR021W, strain FUR4, active compounds read low 1.01 | locus YBR023C, strain chs3, active compounds read low 1.03 | locus YBR171W, strain sec66, active compounds read low 1.03 | locus YBR229C, strain ROT2, active compounds read low 0.999 | locus YBR231C, strain swc5, active compounds read low 1.01 | locus YBR279W, strain paf1, active compounds read low 1.02 | locus YCL011C, strain gbp2, active compounds read low 1.02 | locus YCL016C, strain dcc1, active compounds read low 1.03 | locus YCL029C, strain bik1, active compounds read low 0.988 | locus YCL069W, strain vba3, active compounds read low 1.02 | locus YCR088W, strain abp1, active compounds read low 1.02 | locus YDL005C, strain med2, active compounds read low 1.03 | locus YDL035C, strain GPR1, active compounds read low 1.02 | locus YDL040C, strain nat1, active compounds read low 1.02 | locus YDL074C, strain BRE1, active compounds read low 1.02 | locus YDL101C, strain DUN1, active compounds read low 1.02 | locus YDL134C, strain PPH21, active compounds read low 1.01 | locus YDL185W, strain tfp1, active compounds read low 0.995 | locus YDL192W, strain arf1, active compounds read low 0.99 | locus YDR001C, strain nth1, active compounds read low 1.01 | locus YDR069C, strain doa4, active compounds read low 1.02 | locus YDR101C, strain arx1, active compounds read low 0.991 | locus YDR137W, strain rgp1, active compounds read low 1.04 | locus YDR150W, strain NUM1, active compounds read low 1.02 | locus YDR159W, strain sac3, active compounds read low 1.04 | locus YDR162C, strain NBP2, active compounds read low 1.02 | locus YDR195W, strain ref2 1.01 | locus YDR297W, strain sur2, active compounds read low 1.01 | locus YDR318W, strain mcm21, active compounds read low 0.984 | locus YDR334W, strain swr1, active compounds read low 1.02 | locus YDR335W, strain msn5, active compounds read low 1.05 | locus YDR388W, active compounds read low 0.989 | locus YDR392W, strain spt3, active compounds read low 1.04 | locus YDR502C, strain sam2, active compounds read low 0.989 | locus YEL003W, strain gim4, active compounds read low 1.02 | locus YEL037C, strain rad23, active compounds read low 1.03 | locus YEL061C, strain CIN8 (second series), active compounds read low 1.02 | locus YEL061C, strain CIN8, active compounds read low 1.01 | locus YER015W, strain faa2, active compounds read low 1.02 | locus YER016W, strain bim1, active compounds read low 1.03 | locus YER110C, active compounds read low 0.982 | locus YER111C, strain swi4, active compounds read low 1.02 | locus YER155C, strain BEM2 (second series), active compounds read low 1.03 | locus YER155C, strain BEM2, active compounds read low 1 | locus YER167W, strain BCK2, active compounds read low 1.02 | locus YFR010W, strain ubp6, active compounds read low 1.01 | locus YGL078C, strain dbp3, active compounds read low 0.986 | locus YGL086W, strain mad1, active compounds read low 1 | locus YGL167C, strain pmr1, active compounds read low 1.01 | locus YGL173C, strain kem1, active compounds read low 1.03 | locus YGL227W, strain vid30, active compounds read low 1.03 | locus YGL240W, strain doc1, active compounds read low 1.01 | locus YGL248W, strain PDE1, active compounds read low 1.01 | locus YGL253W, strain hxk2, active compounds read low 1.04 | locus YGR078C, strain PAC10, active compounds read low 1.02 | locus YGR135W, strain pre9, active compounds read low 0.983 | locus YGR229C, strain SMI1, active compounds read low 1 | locus YGR252W, strain gcn5, active compounds read low 0.965 | locus YHR013C, strain ard1, active compounds read low 1.05 | locus YHR027C, strain rpn1, active compounds read low 1.03 | locus YHR030C, strain SLT2, active compounds read low 1.01 and 1.05 | locus YHR079C, strain IRE1 (second series), active compounds read low 0.993 | locus YHR079C, strain IRE1, active compounds read low 1.01 | locus YHR094C, strain hxt1, active compounds read low 0.99 | locus YHR129C, strain ARP1, active compounds read low 1.01 | locus YHR142W, strain chs7, active compounds read low 1.04 | locus YHR200W, strain rpn10, active compounds read low 1 | locus YIL066C, strain RNR3, active compounds read low 1.01 | locus YIL073C, strain SPO22, active compounds read low 1.02 | locus YIL125W, strain kgd1, active compounds read low 0.995 | locus YIR030C, strain dcg1, active compounds read low 0.993 | locus YJL092W, strain hpr5, active compounds read low 1.02 | locus YJL095W, strain BCK1 (second series), active compounds read low 1.03 | locus YJL095W, strain BCK1, active compounds read low 1.01 and 0.996 | locus YJL115W, strain asf1, active compounds read low 1.03 | locus YJL129C, strain trk1, active compounds read low 1.04 | locus YJL134W, strain LCB3, active compounds read low 1.01 | locus YJL154C, strain vps35, active compounds read low 1.02 | locus YJL164C, strain tpk1, active compounds read low 1.01 | locus YJL166W, strain qcr8, active compounds read low 1.01 | locus YJL168C, strain set2, active compounds read low 0.996 | locus YJL187C, strain SWE1 (second series), active compounds read low 1.01 | locus YJR043C, strain POL32, active compounds read low 0.995 | locus YJR066W, strain TOR1, active compounds read low 0.976 | locus YJR075W, strain HOC1, active compounds read low 1
